MCF10A rerep: A quantitative high throughput screen for small molecules that induce DNA re-replication in MCF 10a normal breast cells; MCF 10A DNA re-replication, Hoechst nuclear intensity, 48 h; Potency, µM (top dose mostly 46.1 µM), hits mostly activators; hit rate 2.9% among 350,000; note: nearly all actives have a fitted effect of over 50% in size
SW480 rereplic: A quantitative high throughput screen for small molecules that induce DNA re-replication in SW480 colon adenocarcinoma cells; hit rate 1.8% among 340,000; Potency, µM (series often up to 46.1 µM), hits mostly activators; SW480 DNA re-replication, Hoechst DNA content imaging, 48 h; note: nearly all actives have a fitted effect of over 55% in size
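First, 250 cells per well were seeded. Next, compound or vehicle (23 nL) was pinned in, plates sat 48 hr at 37 C. Finally Hoechst was added for 40 min before fluorescence scanning.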
KB-3-1 cytotox: qHTS assay for MDR1-selective chemotherapeutics: Primary screen using the parental adenocarcinoma cell KB-3-1 | KB-3-1 viability, CellTiter-Glo ATP luminescence, 72 h | Potency, µM (top dose mostly 46.1 µM), hits mostly cytotoxic | hit rate 1.4% among 400,000 | AID 1347075, 2019; note: nearly all actives have a fitted effect of over 60% in size
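KB-3-1 parental drug-naive adenocarcinoma cells in DMEM/10% FBS, incubated 72 h at 37 C with pin-transferred compounds across a concentration series. Viability by CellTiter-Glo luminescence; concentration-response curves fitted after normalization.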
12-LOX inh: Primary qHTS assay for inhibitors of human arachidonate 12S-lipoxygenase (ALOX12): Round 2 | hit rate 1.1% among 580,000 | purified 12hLO, xylenol orange hydroperoxide absorbance | Polyunsaturated fatty acid lipoxygenase ALOX12 (Homo sapiens), P18054 | Potency, µM (doses to about 108 µM), actives largely listed as inhibitors | AID 1671190, 2021
Target sequence (P18054 whole entry, looked up): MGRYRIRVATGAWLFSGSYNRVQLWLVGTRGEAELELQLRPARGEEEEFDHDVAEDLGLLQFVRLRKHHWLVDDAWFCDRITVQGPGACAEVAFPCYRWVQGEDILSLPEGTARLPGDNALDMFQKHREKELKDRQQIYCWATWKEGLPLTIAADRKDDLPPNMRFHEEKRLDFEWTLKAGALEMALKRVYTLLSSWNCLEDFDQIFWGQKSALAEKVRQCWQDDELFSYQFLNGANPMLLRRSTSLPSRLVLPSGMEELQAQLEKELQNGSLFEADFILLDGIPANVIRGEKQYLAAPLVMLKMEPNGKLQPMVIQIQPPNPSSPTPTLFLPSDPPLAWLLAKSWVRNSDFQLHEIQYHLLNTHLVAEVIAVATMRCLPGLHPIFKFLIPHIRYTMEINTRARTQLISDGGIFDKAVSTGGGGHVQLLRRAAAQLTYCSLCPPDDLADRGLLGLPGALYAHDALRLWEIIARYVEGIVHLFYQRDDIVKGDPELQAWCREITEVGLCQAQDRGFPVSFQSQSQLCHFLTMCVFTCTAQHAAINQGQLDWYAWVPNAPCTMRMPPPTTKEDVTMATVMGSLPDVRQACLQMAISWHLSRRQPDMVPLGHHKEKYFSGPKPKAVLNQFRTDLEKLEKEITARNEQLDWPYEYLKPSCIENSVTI
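Purified human 12hLO at 150 nM in 25 mM Hepes, 0.01% Triton X-100, pH 7.0, preincubated 15 min at room temperature with compound. Reaction started with 40 uM arachidonic acid, 30 min at room temperature. Hydroperoxide measured by Fe-xylenol orange, 573/405 nm absorbance ratio.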
KB-V1 cytotox: qHTS assay for MDR1-selective chemotherapeutics: Primary screen using the drug-selected MDR subline cells KB-V1; KB-V1 MDR cells viability, CellTiter-Glo, 72 h; Potency, µM (titrated, usually from 46.1 µM), usual class: cytotoxic; hit rate 3.4% among 400,000; AID 1347076, 2019; note: nearly all actives have a fitted effect of over 60% in size
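KB-V1 cells (P-gp-expressing MDR subline of KB-3-1) in phenol-red-free DMEM with 10% FBS were exposed to library compounds over a concentration series for 72 h at 37 degrees C. Viability read by CellTiter-Glo luminescence; concentration-effect curves fitted after normalization.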
PINK1 expr mod: A Quantitative High throughput Screen to Identify Chemical Modulators of PINK1 Expression; PINK1 immunofluorescence, high-content cytometry, 24 h; Potency, µM (series often up to 76.6 µM), most hits filed as activators; hit rate 0.2% among 410,000; active = well fitted activation curve with a large enough effect; inconclusive = small, poorly fitted or top-dose-only effect; cell line not stated here; note: nearly all actives have a fitted effect of over 65% in size
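Readout is PINK1 immunofluorescence, quantified alongside mitochondrial, cell and nuclear markers by laser-scanning microplate cytometry. Cells from a stable line were exposed to compound titrations (5 concentrations) for 24 hours, with CCCP controls.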
Numbers stand for hits; . = inactive; ? = inconclusive; / = not tested or not shown; ! = not active in a repeat. Only some compounds are listed: those with a hit (about 5.8% of all), similar ones and a draw of the others. Unless noted, calls come from the whole dose curve; as a rule, active = well fitted curve in the direction sought with a large enough effect; inconclusive = small, poorly fitted or top-dose-only effect, or another doubt; inactive = no such curve, though single readings can be large; an effect the other way counts as inactive or inconclusive.

SMILES | MCF10A rerep | SW480 rereplic | KB-3-1 cytotox | 12-LOX inh | KB-V1 cytotox | PINK1 expr mod
CCc1ccc2[nH]c3nc(SCC(=O)NNC(=O)c4ccc(C(C)(C)C)cc4)nnc3c2c1 | 2.31µM | 5.8µM | ? | . | . | .
O=S(=O)(c1ccc(NC(=S)N/N=C/c2ccc(Oc3ccccc3)cc2)cc1)N1CCOCC1 | . | . | . | ? | ? | .
O=C1CSC2(C(=O)N(Cc3cccc(F)c3)c3ccccc32)N1c1cccc(C(F)(F)F)c1 (stereo unspecified) | / | / | ? | . | 13µM | .
O=Cc1cc(Cl)ccc1OCCN1CCC(Cc2ccccc2)CC1 | ? | . | ? | 2.2µM | . | .
CCOc1cc(N2CCOCC2)c(OCC)cc1NC(=O)c1cccc(S(=O)(=O)N2CCOCC2)c1 | . | . | . | . | 15µM | .
Cc1cc(=O)c(C(=O)N2CCN(S(=O)(=O)c3ccccc3C#N)CC2)nn1-c1ccccc1F | / | / | / | . | / | /
CCCCn1nc(C(=O)NCCc2ccc(S(N)(=O)=O)cc2)c2ccccc2c1=O | / | / | / | . | / | /
CCCCCCCCCCCCCCCC(O)C[N+](C)(C)CCO (stereo unspecified) | ? | . | ? | 15.8µM | . | .
CCOC(=O)c1c(C)nc2sc3c(=O)n(-c4ccc(C(C)=O)cc4)cnc3c2c1-c1ccc(OC)cc1 | . | . | . | . | . | .
CCC(=O)Nc1nc2ccc(NC(C)=O)cc2s1 | . | . | . | . | . | .
CC(=O)Oc1ccc(N2C(=O)C3C4C=CC(CO)(O4)C3C2=O)cc1 (stereo unspecified) | ? | ? | . | . | . | .
Cc1c(-c2ccccc2)c(=O)oc2ccc(OS(C)(=O)=O)cc12 | / | / | / | . | / | /
O=C(Nc1cccc(Cl)c1)C1C2CCC3C(CCC21)C3(Cl)Cl (stereo unspecified) | . | . | ? | . | 20.6µM | 22.4µM
CC(=O)Nc1n[nH]c(=S)s1 | . | . | ? | . | . | .
O=C(NNc1ncnc2c1cnn2-c1ccccc1)C1CCCCC1 | / | / | / | . | / | /
O=C(O)/C=C/c1c(F)cccc1Cl | / | / | / | . | / | /
Cc1ccc(C(=O)CSc2nnc(-c3cccnc3)n2N)cc1 | ? | ? | ? | ? | 7.3µM | .
CCn1cc(CN(C)C(=O)/C=C/c2ccc([N+](=O)[O-])cc2)c(C)n1 | . | . | . | . | 18µM | .
Cc1cc(Cl)n2nc(C)c(-c3ccc(Cl)cc3)c2n1 | 16µM | ? | . | . | . | .
Cc1ccc2oc(=S)n(C)c2c1 | . | ? | . | . | . | .
CCN(CC)S(=O)(=O)c1ccc(N2CCN(c3cccc(OC)c3)CC2)c([N+](=O)[O-])c1 | . | . | . | . | 2.9µM | .
COc1cccc(-c2ccc(COc3ccc4c(cnn4CCC(=O)O)c3)cc2)c1F | / | / | / | . | / | /
CN1CCN(C(=O)CCN2C(=O)/C(=C/c3ccccc3Cl)SC2=S)CC1 | 5.8µM | ? | ? | . | ? | .
Cc1ccc(NS(=O)(=O)c2ccc3c(c2)c(=O)n(C)c(=O)n3C)cc1F | . | ? | 18.4µM | . | ? | .
Cc1ccc2[nH]c(C)c(CCN(Cc3ccncc3)C(=S)NC(C)(C)C)c2c1 | / | / | / | . | / | /
SMILES | MCF10A rerep | SW480 rereplic | KB-3-1 cytotox | 12-LOX inh | KB-V1 cytotox | PINK1 expr mod
COCCCNc1oc(-c2ccc(S(=O)(=O)N3CCCC3)cc2)nc1C#N | / | / | / | . | / | /
COc1ccc(C2=CC(c3c(F)cccc3Cl)n3nnnc3N2)cc1 (stereo unspecified) | / | / | / | 40µM | / | /
O=C(Nc1nc2ccccc2[nH]1)c1ccccc1F | ? | ? | ? | . | 7.31µM | .
O=C1c2ccccc2NC(c2ccc(-c3ccc(C(F)(F)F)cc3)o2)N1O (stereo unspecified) | ? | ? | . | 28.2µM | . | .
CNC(=S)N/N=C/c1cn(Cc2c(F)cccc2Cl)c2ccccc12 | . | . | ? | 25.1µM | ? | .
O=C(COc1ccc(C(=O)c2ccccc2)cc1)NCC1CCCCC1 | 18.4µM | . | . | . | . | .
Cc1cc(C)c(NC(=O)Cn2cnc3c2c(=O)n(C)c(=O)n3C)c(Cl)c1 | / | / | / | . | / | /
Cc1ccccc1NS(=O)(=O)c1cc2c3c(c1)CC(=O)N3CCC2 | . | . | . | . | . | .
CCn1ncc(Br)c1C(=O)Nc1ccccc1C(=O)OC | . | . | 21µM | . | ? | .
CCOCCSc1nnc(-c2nn(Cc3ccccc3)c(=O)c3ccccc23)o1 | / | / | / | 28µM | / | /
O=C(/C=C/c1ccc(O)c(O)c1)c1ccccc1O | ? | . | ? | 7.08µM | ? | .
CCOc1c(CN)cccc1OC | / | / | / | . | / | /
CNc1ccc(Br)cc(C(=O)/C=C/c2cc(OC)ccc2OC)c1=O | ? | ? | ? | ? | 18µM | .
Cc1onc(-c2ccccc2Cl)c1C(=O)Nc1ccccc1NC(=O)c1ccccc1 | / | / | / | . | / | /
CCCCCCCCN1C(=O)[C@H](CC(=O)NCCCCc2ccccc2)C[C@@]2(C(=O)OC)CC(C)(C)CC=C12 | / | / | . | . | ? | /
CC(=O)c1ccc2c(c1)C1C=CCC1C(c1ccc(S(=O)(=O)N3CCOCC3)cc1)N2 (stereo unspecified) | . | / | . | ? | ? | .
CN(CC(=O)N1CCCC1)c1nc(-c2ccsc2)nc2ccccc12 | / | / | / | . | / | /
CCOC(=O)C1=C(N)Oc2cc(O)ccc2C1c1ccc(Br)cc1 (stereo unspecified) | ? | . | . | 25.1µM! | ? | .
FC(F)(F)c1cccc(-c2noc(CSc3nc4ccccc4o3)n2)c1 | / | / | / | . | / | /
C=CCSc1nc(=O)n2ccc(C)cc2n1 | . | . | . | . | . | .
COc1ccc(NC(=O)Cc2ccc(-c3ccccc3)cc2)cn1 | ? | ? | ? | . | 13µM | .
COc1ccc(CCN(C)c2ccc(S(=O)(=O)N3CCCC3)cc2[N+](=O)[O-])cc1OC | ? | . | ? | . | 2.6µM | .
COc1ccc(C(c2sc3ncnn3c2O)N2CC(C)OC(C)C2)cc1OC (stereo unspecified) | . | ? | ? | . | . | .

From PubChem
